High-throughput results (PubChem BioAssay)
In the library only some 0.86% were active in any assay of this set; here they are far more common.
RECQ1 inh = RECQ1 (human) helicase inhibition | Potency, µM (highest dose often 57.3 µM), for inactives: at the highest dose activity, negative = inhibition, usual class: inhibitors | P46063 | actives 0.54% (n = 240,000) | RECQ1 DNA unwinding, red fluorescence kinetic read;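 note: plate controls were vehicle for no effect and no enzyme for full effect; nearly all actives have a fitted effect of over 30% in size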
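RECQ1T1 50 nM; forked duplex (20 bp + 30-nt ss tails) 200 nM, ATP 2 mM final; pH 8.0, 2 mM MgCl2, 2.5 ug/ml poly(dI-dC); 15 min compound preincubation; discontinuous kinetic read over 2 h at RT.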
FEN1 inhibitor = human FEN1 inhibition; Recombinant FEN1 flap cleavage, fluorescence, 15 min; Potency, µM (highest dose often 114 µM), for inactives: at the highest dose activity change, negative = inhibition, usual class: inhibitors; actives 0.35% (n = 390,000); AID 588795; note: nearly all actives have a fitted effect of over 65% in size
Target sequence (P39748 whole entry, looked up): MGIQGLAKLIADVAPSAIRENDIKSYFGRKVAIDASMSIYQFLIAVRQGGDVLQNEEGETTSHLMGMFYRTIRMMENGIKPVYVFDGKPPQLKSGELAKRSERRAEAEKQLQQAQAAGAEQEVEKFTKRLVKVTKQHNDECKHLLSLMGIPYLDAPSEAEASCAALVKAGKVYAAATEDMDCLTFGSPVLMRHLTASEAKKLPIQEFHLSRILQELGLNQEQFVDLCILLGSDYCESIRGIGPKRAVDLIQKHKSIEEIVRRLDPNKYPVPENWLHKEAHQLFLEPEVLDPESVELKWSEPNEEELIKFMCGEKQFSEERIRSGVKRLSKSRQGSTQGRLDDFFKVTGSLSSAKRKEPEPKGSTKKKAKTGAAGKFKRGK
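Reaction started by adding substrate (50 nM final) to 10 nM enzyme after 15 min room-temperature compound preincubation. Reads at 0 and 15 min, with data normalized and fitted to a four-parameter Hill equation.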
GLS inh = glutaminase GLS (human) inhibition | Potency, µM (highest dose often 45.5 µM), without a hit: at the highest dose activity change, negative = inhibition, most hits filed as inhibitors | actives 0.21% (n = 410,000) | O94925 | GLS enzymatic activity, qHTS titration
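hKGA; 45 mM KH2PO4 pH 8.2 + 0.02% Tween-20; cpd via pin tool; 1 mM Gln soln; GluOx/HRP/Amplex Red; RT 30 min; fluor. t0 & final.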
PGK inhibitor = T. brucei PGK inhibition; P07378; PGK/GAPDH coupled, Kinase-Glo luminescence, 60 min; Potency, µM (series often up to 57.5 µM), inactives show at the top dose activity change, negative = inhibition, usual class: inhibitors; actives 0.043% (n = 380,000); note: nearly all actives have a fitted effect of over 60% in size
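Recombinant glycosomal PGK reaction used 1,3-bisphosphoglycerate generated in-well by GAPDH (100nM final) in 100mM TEA pH 7.6, 5mM MgCl2, 0.01% Tween-20. After 60 minutes at room temperature, ATP was read by Kinase-Glo Plus luminescence end-point.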
APEX1 inh = inhibitors of human APE1 endonuclease; recombinant APE1, TAMRA/BHQ-2 abasic DNA cleavage fluorescence; Potency, µM (titrated, usually from 65.8 µM), inactives show at the top dose activity change, negative = inhibition, most hits filed as inhibitors; actives 0.35% (n = 350,000); AID 2517;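 note: plate controls were vehicle for no effect and reference inhibitor for full effect; nearly all actives have a fitted effect of over 55% in size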
Target sequence (P27695 whole entry, looked up): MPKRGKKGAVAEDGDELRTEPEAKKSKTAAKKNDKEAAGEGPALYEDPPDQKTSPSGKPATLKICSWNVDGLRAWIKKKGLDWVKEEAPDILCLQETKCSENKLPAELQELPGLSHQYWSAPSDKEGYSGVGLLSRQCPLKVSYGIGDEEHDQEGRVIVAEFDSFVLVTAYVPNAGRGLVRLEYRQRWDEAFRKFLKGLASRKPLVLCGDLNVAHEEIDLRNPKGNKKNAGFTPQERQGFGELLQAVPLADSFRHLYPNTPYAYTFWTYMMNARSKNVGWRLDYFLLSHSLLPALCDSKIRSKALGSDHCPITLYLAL
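Compound pre-exposure to 0.75 nM APE1, 15 min at ambient temperature. Reaction initiated with 50 nM TAMRA/BHQ-2 THF substrate, read immediately in kinetic mode, 525 nm excitation, 598 nm emission.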
BLM helicase inh = Bloom syndrome helicase (human) inhibition; Potency, µM (top dose mostly 56.1 µM), for the others: at the highest dose activity change, negative = inhibition, actives largely listed as inhibitors; AID 2528; actives 0.2% (n = 350,000); recombinant BLM DNA unwinding, fluorescence dequenching; P54132;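 note: plate controls were vehicle for no effect and no enzyme for full effect; nearly all actives have a fitted effect of over 35% in size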
* = called active by the depositor; i = inactive; u = inconclusive; x = no result shown; ! = not active in a repeat; [ ] = another dose, or the depositor's remark. Calls come from the whole dose curve; as a rule, active = well fitted curve in the direction sought with a large enough effect; inconclusive = small, poorly fitted or top-dose-only effect, or another doubt; inactive = no such curve, though single readings can be large; an effect the other way counts as inactive or inconclusive. Unless noted, % is set by controls: 0 for no effect and ±100 for the full control effect; potency is the fitted concentration of half-maximal effect.

SMILES	RECQ1 inh	FEN1 inhibitor	GLS inh	PGK inhibitor	APEX1 inh	BLM helicase inh
O=c1ccc2ccc(O)c(O)c2o1	i	7.5µM*	x	x	13µM*	x
CCOc1ccc(N(C)c2ccc(/C=C3/SC(=S)NC3=O)cc2)cc1	x	u	17%	-9%	-14%	-8%
COc1cc(/C=N/n2c(-c3ccccc3)n[nH]c2=S)cc(OC)c1O	-4%	2%	4.5µM*	4%	u	-1%
O=C(N/N=C/c1c[nH]c2ccccc12)c1cccc(O)c1	x	-22%	0%	-10%	4%	-4%
COc1cc(-c2nc3ccc(Cl)cn3c2Nc2ccc3c(c2)OCCO3)ccc1O	x	-22%	2%	-9%	x	-9%
O=C(C[N+]1(CCc2ccccc2)CCOCC1)c1cccc([N+](=O)[O-])c1	x	-1%	x	x	x	x
CCN(CC)CCCC(C)Nc1cc(/C=C/c2ccccc2Cl)nc2cc(Cl)ccc12 (stereo unspecified)	x	-26%	6%	x	x	89%
CCSS(=O)(=O)c1cccc2cccnc12	-2%	-32%	10µM*	6%	3%	2%
C=C1C[C@@H]2[C@H]3CCC4=CC(=O)C=C[C@]4(C)[C@@]3(F)[C@@H](O)C[C@]2(C)[C@]1(O)C(=O)COC(C)=O	x	x	-5%	x	x	x
COc1cc(/C=C/C(=O)O[C@H]2CC[C@]34C[C@]35CC[C@]3(C)[C@@H]([C@H](C)CCC=C(C)C)CC[C@@]3(C)C5CCC4C2(C)C)ccc1O (stereo partly specified)	x	x	-3%	x	x	x
Cc1ccccc1NC(=O)c1cccc2c(=O)c3c([nH]c12)CCCC3	x	4%	-3%	-10%	x	-2%
CCOc1ccc(NC(=O)c2cccc(-n3cccc3)c2)cc1S(=O)(=O)N1CCOCC1	x	x	x	x	1.3µM*	x
Cc1cccn2c(=O)c3cc(C#N)c(=NC(=O)c4ccccc4)n(Cc4ccco4)c3nc12	x	50µM*!	1%	-3%	x	x
Cc1noc(-c2ccc(NC(C)c3ccccc3)c([N+](=O)[O-])c2)n1 (stereo unspecified)	x	4%	2%	1%	x	-3%
C=CCn1c(SCC(=O)Nc2ccc3c(c2)CCC3)nnc1-c1cccs1	-7%	-21%	11%	-4%	-4%	-24%
O=C(O)CSc1ncnc2scc(-c3ccccc3)c12	-3%	-1%	14%	-8%	-1%	-8%
Nc1cc(=O)[nH]c(SCC(=O)Nc2cccc(Cl)c2)n1	-6%	9%	x	i	0%	2%
Cc1csc(NC(=O)CSc2sc3c(O)cc(=O)[nH]c3c2C#N)n1	x	50µM*	2%	-18%	8%	-18%
CC(C)CN(C)c1ccc(/C=C2\C=Cc3ccccc32)cc1	x	4%	x	x	x	x
CCN1C(=O)/C(=C\N(C(C)=O)c2ccccc2)OC1=S	3%	-3%	12%	x	1%	0%
Cn1c(=O)n(Cc2ccccc2Cl)c(=O)c2c1[nH]c(=S)n2C	x	-4%	14µM*	1%	-5%	-2%
Nc1[nH]c(=S)nc2nnsc12	x	-32%	x	x	x	x
O=C(c1cc(-c2ccccc2)nc2ccccc12)N1CCN(c2ccccc2O)CC1	x	-1%	7.1µM*	i	-8%	-7%
Cc1ccc2c(nc3s/c(=C\c4ccc(-c5ccccc5C(=O)O)o4)c(=O)n32)c1C	x	-23%	u	-6%	u	-7%
c1coc(-c2nc(-c3ccco3)c(-c3ccco3)nc2-c2ccco2)c1	4µM*	35µM*	13µM*	u	1.4µM*	14µM*
SMILES	RECQ1 inh	FEN1 inhibitor	GLS inh	PGK inhibitor	APEX1 inh	BLM helicase inh
Cc1ccc(S(=O)(=O)C(CNC(=O)Cc2ccc(Cl)cc2)c2cccs2)cc1 (stereo unspecified)	x	-20%	6%	9%	x	-11%
CC1(C)SC2C(C(=O)O)N=C(Cc3ccccc3)N2C1C(=O)O (stereo unspecified)	x	-2%	16µM*	-6%	x	x
O=C1NN(c2ccccc2)C(=O)/C1=C/c1ccc(-c2ccc(C(=O)O)cc2)o1	x	50µM*	11µM*	-18%	-32%	-7%
COc1ccc(NC(=O)CSc2nnc(Cc3cccn3C)n2-c2ccc(OC)cc2)cc1	1%	3%	3%	-6%	-4%	-4%
CC(C)(C)n1ncc2c(=O)n(Cc3ccc(F)c(C(F)(F)F)c3)cnc21	x	-9%	x	x	-9%	x
COc1cccc(Cn2cnc3c(cnn3C(C)(C)C)c2=O)c1	x	1%	x	x	-6%	x
Cc1ccc(C(=O)c2coc3c2C(=O)C(=O)c2ccccc2-3)cc1	5%	-18%	-2%	x	-11%	-1%
COc1ccccc1CNC(=O)C1CCN(S(=O)(=O)c2c(C)noc2/C=C/c2cccs2)CC1	x	89µM*	-15%	-8%	x	-4%
O=C(CNC(=O)c1ccco1)N=Nc1c(O)[nH]c2ccc(Br)cc12	x	4%	-10%	4%	-11%	-3%
CN(C)c1ccc(C(=C2C=CC(=[N+](C)C)C=C2)c2ccc(N(C)C)cc2)cc1	10µM*	40µM*	2%	x	u	22µM*!
O=Cc1ccc(/C=C2\C=Cc3ccccc32)cc1	x	8%	x	x	x	x
CCCCn1c(C)cc2c(c1=O)C1O[C@](c3ccsc3)(Cc3cc(OC)c(OC)cc31)O2	x	x	x	x	3.9µM*	-11%[12.4 µM]
COc1ccc(-n2cccc2/C=C2/NC(=O)N(c3cccc(Cl)c3)C2=O)cc1	-8%	2%	5%	-2%	0%	3%
Cc1ccccc1NC(=O)CN1C(=O)S/C(=C\c2ccc(-c3cc(C(=O)O)ccc3C)o2)C1=O	i	u	-10%	u	u	-7%
C#Cc1ccc([C@H]2C=C(C(=O)O)O[C@@H](OCc3ccc(CO)cc3)C2)cc1	-13%	-7%	-1%	-11%	32µM*	-6%
O=C(C[n+]1ccc(C(=O)N/N=C/c2ccc(OCc3ccccc3)cc2)cc1)c1ccccc1	-12%	-19%	18%	-4%[11.5 µM]	u	35µM*
CCNc1nc(NCC)n2c(SCC(=O)Nc3cccc(Cl)c3)nnc2n1	x	-4%	-1%	u	27µM*	x
CN1/C(=C\C=O)C(C)(C)c2ccccc21	-7%	-3%	-3%	i	-3%	4%
COCCCNc1ncnc2c1sc1nc(-c3ccco3)c3c(c12)CC(C)(C)OC3	7%	-6%	-11%	-6%	-10%	-3%
Nc1[nH]n2c(=O)cc(-c3ccccc3)nc2c1N=Nc1ccc(S(N)(=O)=O)cc1	-18%	-25%	20%	2%	8.9µM*	-14%
